Survival data for 93 compounds are collected here from PubChem BioAssay AID463173 (ICCB-Longwood Screening Facility, Harvard Medical School, 2010).

Structures are written as SMILES. Hit rate of the full screen: of about 52,000 compounds, about 4,300 (8.3%) were called active. Rule as the data show it: active = survival mostly below about 52% (no sharp cut-off); inactive = mostly above about 56%. Only a selection was taken, and actives are over-represented in it overall.

In this test the test system is DeltatarO mutant. Description: S. aureus survival, RN4220 and DeltatarO strains – OD600, teichoic acid synthesis inhibitors, primary screen (AID 463173). To be noted: S. aureus RN4220 wild type/DeltatarO growth, OD600, 18 h, active compounds read low, screened at 18.75 µg/mL (by protocol).
In the case of `CCC1CN(C(=O)NCc2ccc(F)cc2)c2cc(C)ccc2O1` (stereo not drawn), the survival is 52% (inactive).
In the case of `CCOc1ccc(NC(=O)Cc2c[nH]c3ccccc23)cc1` it was 80% (inactive); in that of `CCc1ccc(-n2c(N3CCN(c4ccc(F)cc4)CC3)nc3ccccc3c2=O)cc1`, 83% (inactive).
In the case of `CCOc1ccc(NC(=O)NCCN2CCN(c3cc(Cl)ccc3C)CC2)cc1` it was 54% (inactive); in that of `Cc1cccc(-c2nc3ccccc3n2Cc2ccccc2)c1`, 0% (active).
For `Cc1ccc(C)c(N(C)C(=O)CCNC(=O)Cn2cnc3ccccc3c2=O)c1` the value was 69% (inactive); for `Cc1ccc(C(=O)Nc2c(C)nc3ccccn3c2=O)cc1C`, 69% (inactive); for `CCc1nn(CC(=O)NCc2ccccc2Cl)c(=O)c2cc3ccccc3n12`, 62% (inactive).
Consider `O=C(Nc1cccc(Cl)c1Cl)c1cc2nc(-c3ccc(Cl)cc3)cc(C(F)(F)F)n2n1`, for which the survival is 93% (inactive).
In the case of `Cn1c(-c2ccc3c(c2)OCO3)cnc1NCc1cc(Cl)ccc1O` it was 70% (inactive); in that of `Cc1cc(C)c2c(CC(=O)N(Cc3ccc(Cl)cc3)Cc3ccco3)coc2c1`, 57% (inactive); in that of `COc1ccc(CC(=O)Nc2ccc(-c3nc4ccccc4s3)c(C)c2)cc1`, 69% (inactive).
For `CCCCC(=O)Nc1cc2nn(-c3ccc(OCC)cc3)nc2cc1C` the value was 70% (inactive).
For `Cc1nc2c(C(=O)N(C)Cc3ccccc3)c[nH]n2c(=O)c1Cc1ccc(Cl)cc1` the value was 88% (inactive); for `COc1ccc(NC(=O)CN2C(=O)CSc3ccc(S(=O)(=O)N(C)C)cc32)cc1Cl`, 74% (inactive); for `CCOc1ccc(-n2c(-c3ccc(Br)cc3)cc3c2CC(C)(C)CC3=O)cc1`, 17% (active).
With `CCCc1cc(N2CCN(c3ccc(OC)cc3)CC2)n2cnnc2n1`, the survival is 71% (inactive).
In the case of `CCOC(=O)c1cnn(-c2ccc(C(=O)Nc3cccc(C(C)=O)c3)cc2)c1N` it was 55% (inactive); in that of `CCc1ccc(NC(=O)c2cc(=O)c3ccc(C)c(C)c3o2)cc1`, 91% (inactive); in that of `COc1ccc(NC(=O)C(Cc2ccccc2)n2cccc2)c(OC)c1` (stereo not drawn), 67% (inactive).
Take `CCOc1ccc2nc(NC3=NCCC(=O)N3)nc(C)c2c1`: the survival was 80% (inactive).
For `COC(=O)c1ccccc1NC(=O)[C@H]1O[C@@H]2OC(C)(C)O[C@@H]2[C@H]2OC(C)(C)O[C@H]21` the value was 95% (inactive); for `Cc1cc(C(=O)Nc2c(C)nc3ccccn3c2=O)ccc1[N+](=O)[O-]`, 92% (inactive); for `CCc1cccc(C)c1NC(=O)CSc1nc(C)cc(C)c1C(=O)Nc1ccccc1`, 44% (inactive).
In the case of `CN(C)C=NC(=O)c1cc2c(n(-c3ccccc3)c1=O)CC(C)(C)CC2=O` it was 46% (inactive).
For `Cc1ccc(NS(=O)(=O)c2ccc3c(c2)NC(=O)CCS3)c(Br)c1` the value was -1% (active); for `COc1ccccc1NC(=O)Cn1c(=O)n(Cc2ccco2)c(=O)c2oc3ccccc3c21`, 67% (inactive); for `Cc1nn(C)c2c1c(-c1ccccc1)cc(=O)n2Cc1ccccc1Cl`, 88% (inactive).
In the case of `CCCCN(CC)CCCNC(=O)c1cc2c(-c3ccc(OC)c(OC)c3)nn(C)c2s1`, the survival was 140% (inactive).
In the case of `NNC(=O)CSc1c(-c2cccs2)[nH]c2ccccc12` it was 84% (inactive).
For the compound `CCC(OC(=O)CN1C(=O)c2ccccc2C1=O)C(=O)NC1CCCC1` (stereo not drawn), the survival was 83% (inactive).
For `CCOc1ccccc1N(CC(=O)N1CCc2ccccc2C1)S(=O)(=O)c1ccccc1` the value was 37% (active).
In the case of `Cc1ccc(NC(c2cccc(Cl)c2)c2nnc(-c3ccccc3)o2)cc1F` (stereo not drawn) it was 99% (inactive); in that of `COc1ccc(OC)c(CCNc2ncnc3onc(-c4ccc(Cl)cc4)c23)c1`, 94% (inactive).
For `CCOc1ccc(CNC(=O)CCn2c(=O)c3cccn3c3ccc(F)cc32)cc1` the value was 45% (active); for `COc1cc(OC)c(NC(=O)c2cc(C)nc3c2c(C)nn3-c2ccc(C)cc2)cc1Cl`, 103% (inactive).
Turning to `COc1cc([N+](=O)[O-])ccc1NC(=O)N1CCC2(CC1)Nc1ccccc1-n1cccc12`, the survival was 37% (active).
As for `CCN(CC)S(=O)(=O)c1cc(-c2ccc(=O)n(C(C)C(=O)Nc3cccc(C#N)c3)n2)ccc1C` (stereo not drawn), the survival was 56% (inactive).
For `CCN(c1ccccc1)c1nnc(NC(=O)Nc2cccc(C(F)(F)F)c2)s1` the value was 88% (inactive).
For `O=C(NCc1cccc(F)c1)c1ccc(NC(=O)c2nsc3ccccc23)cc1` the value was -2% (active).
For `CC(=O)c1ccc(NC(=O)CCCSc2nc(-c3ccco3)cc(C(F)(F)F)n2)cc1` the value was 98% (inactive).
As for `O=S(=O)(c1ccccc1)c1nnn2c1nc(NCc1cccs1)c1sccc12`, the survival was 87% (inactive).
In the case of `O=C(Cc1ccc(F)cc1)Nc1nncs1` it was 99% (inactive).
In the case of `O=C(CCC1N=C2c3ccccc3N=C(SCC(=O)Nc3ccccc3F)N2C1=O)NCc1cccs1` (stereo not drawn) it was 96% (inactive); in that of `CCOc1ccccc1NC(=O)C1=C(C)Nc2ncnn2C1c1ccccn1` (stereo not drawn), 25% (active); in that of `COC(=O)c1ccccc1NC(=O)CN1C(=O)COc2ccc(Cl)cc21`, 38% (active).
In the case of `CCOC(=O)c1cc(-c2ccccc2)n(CCC(=O)Nc2cc(C)cc(C)c2)c1C` it was 99% (inactive); in that of `CCOC(=O)c1cc2c(=O)n3ccccc3nc2n(CC2CCCO2)c1=NC(=O)c1ccccc1F` (stereo not drawn), 44% (active).
`Cc1ccc(CSc2ncc(Cl)c(C(=O)NCc3ccccc3)n2)cc1`: the survival is 79% (inactive).
For `Cc1ccc(CN(Cc2ccco2)C(=O)c2cccc(C)c2)cc1` the value was 68% (inactive); for `O=C(CCSCc1cccc(Cl)c1)NCCc1ccc(Cl)cc1`, 76% (inactive); for `Cc1cc(C)c(NC(=O)c2cc(CN3CCOCC3)on2)c(C)c1`, 70% (inactive).
For `O=C(CC1N=C2c3ccccc3N=C(SCc3ccc(F)cc3)N2C1=O)NC1CCCCC1` (stereo not drawn), the survival is 124% (inactive).
On to `COc1ccc(CNC(=O)CN2C(=O)COc3ccc(S(=O)(=O)N4CCOCC4)cc32)cc1`, for which the survival was 75% (inactive).
For `Fc1ccc(CNc2nc(-c3ccc(Cl)cc3)cc(C(F)(F)F)n2)cc1` the value was 12% (active); for `CCOc1ccc(-c2cc3nc(C4CCN(C(=O)OC(C)(C)C)CC4)c(C(=O)Nc4cccc(Cl)c4C)cn3n2)cc1`, 81% (inactive); for `CCCCNC(=O)CSc1nc2cc3c(cc2c(=O)n1CCCC(=O)NCCc1ccc(OC)c(OC)c1)OCO3`, 109% (inactive).
For `COc1ccc2c(c1)c1c(c(=O)n(Cc3ccccc3)c(=O)n1Cc1ccccc1)n2C` the value was -1% (active).
In the case of `O=C(CC1(O)C(=O)N(CCc2ccccc2)c2ccc(Br)cc21)c1ccccc1O` (stereo not drawn) it was 40% (active); in that of `COc1ccc(C(=O)NC(c2ccccc2Cl)c2cc(Cl)c3cccnc3c2O)cc1` (stereo not drawn), 92% (inactive).
Turning to `Cc1ccc(-c2nc(S(=O)(=O)c3ccc(C)cc3)c(SCC(=O)NC3CCCCC3)o2)cc1`, the survival was 51% (inactive).
For `O=C(Nc1cccc2cccnc12)c1cccc2ccccc12`, the survival is 1% (active).
In the case of `CCOc1ccc(NC(=O)C2CCN(S(=O)(=O)c3ccc4c(c3)oc(=O)n4C)CC2)cc1` it was 91% (inactive).
In the case of `COc1ccc(S(=O)(=O)NNC(N)=S)cc1`, the survival is 100% (inactive).
Consider `Cc1c(Cl)cccc1-n1ncc(C(=O)NC2CCCCC2)c1C1CCN(C(=O)OC(C)(C)C)CC1`, for which the survival was 94% (inactive).
For `CCOc1cccc2cc(-c3nc(-c4ccccc4C)no3)c(=O)oc12` the value was 76% (inactive); for `N#Cc1c(N)sc2c1CCCC2`, 103% (inactive); for `CCOc1ccc2nc(SCC(=O)N(C)C3CCCCC3)c(C#N)cc2c1`, 89% (inactive).
For `Cc1nc2cc(C(F)(F)F)ccc2n1C1CCN(CC(=O)N2CCCC2)CC1` the value was 109% (inactive); for `COc1ccc(N2CC(NC(=O)c3ccco3)CC2=O)cc1` (stereo not drawn), 58% (inactive); for `CCC1(c2csc(Nc3ccccc3C)n2)CCC(=O)O1` (stereo not drawn), 89% (inactive).
For `CCc1cccc(C)c1NC(=O)c1cc(C)nc2c1c(C)nn2-c1cccc(Cl)c1C` the value was 88% (inactive).
With `COc1cccc(N2CC(NC(=O)c3ccc(S(=O)(=O)N4CCCCC4)cc3)CC2=O)c1` (stereo not drawn), the survival was 92% (inactive).
In the case of `Cc1ccc(CCNC(=O)CCCn2c(=O)c3ccccc3n(CC(=O)Nc3cc(Cl)ccc3C)c2=O)cc1` it was 116% (inactive); in that of `Cc1cc(Nc2ccc(Cl)cc2)n2cnnc2n1`, 65% (inactive).
For `Brc1ccc2nc(SCCOc3ccccc3)[nH]c2c1` the value was -1% (active).
For `CC(C)(C)OC(=O)N1C(C(=O)O)CSC1c1cccc(Br)c1` (stereo not drawn), the survival was 101% (inactive).
With `COCCCNc1oc(-c2ccc(COc3ccccc3C)o2)nc1C#N`, the survival was 43% (active).
For `O=c1cc(CSc2nnc(COc3ccccc3)o2)c2ccccc2[nH]1` the value was 107% (inactive).
For `Cc1nn(CC(=O)Nc2ccc(OC(F)(F)F)cc2)c(=O)c2c(C)n(-c3ccc(Cl)cc3)nc12` the value was 25% (active); for `O=C(CSc1nc2nccnc2c(=O)n1CCc1c[nH]c2ccccc12)Nc1ccc(F)cc1`, 29% (active); for `Cc1ccc(S(=O)(=O)N(CCc2ccccc2)CC(=O)Nc2ccc(Br)cc2)cc1`, 75% (inactive).
For `CCOc1ccc(CNC(=O)c2cc3c(=O)n(Cc4cccs4)ccc3nc2C)cc1` the value was 112% (inactive); for `Cc1nn(C(=O)COc2ccc(Cl)cc2)c(C)c1Sc1ccccc1`, 87% (inactive); for `NS(=O)(=O)c1ccc(CCNc2nc3c(-c4cccc(F)c4)nnn3c3ccc(Cl)cc23)cc1`, 65% (inactive).
`Cc1ccc2c(c1)-c1c(c(C(=O)NCCc3ccccc3)nn1C)CS2`: the survival is 37% (active).
In the case of `O=C(COc1ccc(Cl)cc1Cl)Nc1ccc(C(=O)OC2CCCCC2)cc1` it was 57% (inactive).
In the case of `CC(C)NC(=O)C1CCC(Cn2c(=O)c3sccc3n(CC(=O)Nc3ccccc3)c2=O)CC1` (stereo not drawn) it was 74% (inactive).
Turning to `COc1ccc2oc(-c3cccc(NC(=O)c4sc5c([N+](=O)[O-])cccc5c4Cl)c3)nc2c1`, the survival was 77% (inactive).
In the case of `CCC(=O)N1c2ccccc2CC1C(=O)NCCc1ccccc1` (stereo not drawn), the survival was 69% (inactive).
For the compound `CCn1c(C(=O)Nc2cc(Cl)ccc2C)cc2sc(Cl)cc21`, the survival was 77% (inactive).
In the case of `CC(=O)c1ccc(NC(=O)C(C)n2nc(-c3ccccc3)ccc2=O)cc1` (stereo not drawn) it was 32% (active); in that of `CCCC(C(=O)NC1CCCC1)N(C(=O)Cn1nnc(-c2ccc(C)o2)n1)c1ccccc1` (stereo not drawn), 89% (inactive).
